Shn3 3UTR inh: reduction of Shn3 3'UTR firefly luciferase signal, primary screen, Schnurri-3 inhibitor project, cell-based, Clone20 osteoblasts, set 2; Clone20 osteoblast Shn3 3'UTR firefly luciferase, 24 h; 0.52% of 360,000 active; inhibition, % at 12.5 µM;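 active means mean inhibition of at least 75% with every replicate also reaching 75%; inconclusive means mean inhibition at least 75% but some replicate below; inactive means mean inhibition below 75%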
697 NFkB inh: inhibitors of PMA/ionomycin-induced NF-kB reporter, 697 cells, primary screen, B-cell NF-kB inhibitor project, cell-based, luminescence, uHTS; 697 B-cell NF-kB luciferase reporter, 16 h; inhibition, % at 4 µM; 0.33% of 330,000 active; in the data active means inhibition above about 35%
Beta cell apopt: inhibitors of cytokine-induced beta cell apoptosis, primary screen, luminescence. protection from apoptosis, % (concentration not given with the values). 0.8% of 300,000 active. INS-1E cytokine-induced death, ATP luminescence, 48 h; percent of positive-control rescue, neutral wells zero. AID 435005, 2010;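 active means Every replicate reaches about 75%, or at least half do and their mean reaches it too, limit read from the data; inconclusive means At least half of replicates reach the limit but their mean does not; inactive means Under half of replicates reach the limit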;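 further: higher means more ATP so stronger rescue from cytokine killing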
Jurkat NFkB inh: inhibitors of induced NF-kB luciferase reporter, primary screen, TCR NF-kB activation inhibitor project, cell-based, luminescence, uHTS; 0.53% of 330,000 active; AID 435003, 2010; inhibition, % at 4 µM; Jurkat, PMA/ionomycin-induced NF-kB luciferase reporter; in the data active means inhibition above about 50%
Calb FLC: C. albicans growth inhibition with fluconazole, primary screen, CaCi-2 strain, Alamar Blue fluorescence; C. albicans CaCi-2 (fluconazole-resistant clinical isolate) + fluconazole, 48 h; growth inhibition, % (test concentration not listed); 0.57% of 300,000 active;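 active means growth inhibition above about 58% in most replicates, limit read from the data, passing the limit was not always enough; inconclusive means exactly half the replicates above a set limit; inactive means most replicates below a set limit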;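 further: all wells also contain fluconazole at 8 µg/ml as a sub-toxic cotreatment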
Numbers stand for hits; n = inactive; u = inconclusive; x = no result shown; ! = not confirmed by another sample. The list is not random: actives were taken first. Their share in the collection is about 2%.

SMILES	Shn3 3UTR inh	697 NFkB inh	Beta cell apopt	Jurkat NFkB inh	Calb FLC
Cc1nc2ccccc2cc1OCc1ccccc1	n	n	n	n	107
CCc1ccc(-n2c(C)cc(/C=N/NC(=O)c3ccncc3)c2C)cc1	n	n	106	n	n
Cc1cccc(C(=O)NC2CCN(CC(=O)NCc3ccccc3F)CC2)c1	n	n	n	n	n
CCc1ccc(C(O)c2ncc(-c3ccccc3Cl)[nH]2)cc1 (configuration not stated)	n	x	x	x	x
Fc1ccc(/C=C2\CCCC3=C2Nc2ncnn2C3c2ccc(F)cc2)cc1 (configuration not stated)	97.4	n	n	n	n
COc1cccc(Cn2c(NCc3ccco3)nc3c2c(=O)n(C)c(=O)n3C)c1	x	n	95	n	n
COc1cc(C2C(C#N)=C(N)Oc3c2ccc2ccccc32)ccc1OCC(=O)Nc1ccc(C)cc1 (configuration not stated)	n	n	n	n	n
CC1CCc2nc(NC(=O)Cc3cccs3)sc2C1 (configuration not stated)	n	n	n	n	n
CC1C(=O)N(Cc2cn(CCC3OCCCO3)nn2)CCS(=O)(=O)N1Cc1ccc(-c2ccc(Cl)c(Cl)c2)cc1 (configuration not stated)	92	x	x	x	x
Cc1cccc(C(O)c2ncc(-c3ccc(F)cc3)[nH]2)c1C (configuration not stated)	n	x	x	x	x
O=C(NCc1ccccc1F)c1ccc2c(c1)OCO2	n	n	n	n	n
CSc1ncccc1C(=O)N1CCN(S(=O)(=O)c2cc(C)ccc2C)CC1	n	n	n	n	n
CC(CC(=O)N(CCC1=CCCCC1)c1c(N)n(Cc2ccccc2)c(=O)[nH]c1=O)c1ccccc1 (configuration not stated)	n	n	n	n	n
COc1cccc(NC(=O)c2ccc3nc(C)sc3c2)c1	n	n	n	n	99.1
Cc1ccc(NC(=O)c2c(-c3c(F)cccc3Cl)noc2C)cc1F	n	n	96	n	n
O=C(COC(=O)CSc1ccc(Cl)cc1)Nc1ccc2[nH]c(=O)[nH]c2c1	n	n	n	n	x
COc1cccc(C(=O)Nc2nnc(-c3ccc(F)cc3)o2)c1	n	n	n	n	83
CCN1CCN(Cc2ccc(NC(=O)c3cc(NC(=O)c4cnn(-c5ccccc5)c4N)cc(OC)c3)cc2C(F)(F)F)CC1	n	n	109	n	n
CCSc1ccc2cc(OC)ccc2[n+]1CC	n	n	n	n	75.4
C=C1C(=O)[C@]23C[C@H]1CC[C@H]2[C@]1(C)[C@@H](OC(C)=O)CC[C@@](C)(C(=O)OC)[C@H]1C[C@@H]3OC(C)=O	96	x	x	x	x
CCOC(=O)c1c(-c2ccccc2)oc2ccc(OCC(O)CN(C)C)cc12 (configuration not stated)	n	n	x	n	94
Cc1ccc(C)c(S(=O)(=O)NCc2ccncc2)c1	n	n	n	n	u
COC(=O)N/N=C/c1ccc(-c2cc(Cl)cc(Cl)c2)o1	n	n	n	n	79
CC(=NNC(=S)Nc1cccc(C)c1)c1ccccn1	93	x	x	x	x
Nc1nc(CN2CCN(c3ccccn3)CC2)nc(Nc2ccc(F)cc2)n1	n	n	n	n	92.3
SMILES	Shn3 3UTR inh	697 NFkB inh	Beta cell apopt	Jurkat NFkB inh	Calb FLC
CCN1CCN(Cc2ccc(NC(=O)c3cc(NC(=O)C(=O)c4c[nH]c5ccccc45)cc(OC)c3)cc2C(F)(F)F)CC1	n	n	98	n	n
Oc1cccc(Nc2ncnc3c2oc2ccccc23)c1	n	n	n	n	91
O=C(N[C@@H]1C/C=C\C[C@H](CC(=O)N(CCO)Cc2ccccc2)C(=O)NC[C@@H](c2ccccc2)OC1=O)OCC1c2ccccc2-c2ccccc21	90	n	n	n	x
COCC(=O)Nc1c(C(=O)Nc2ccc3c(c2)OCO3)oc2ccccc12	n	n	n	n	n
CC1(C)CC(=O)C2=C(C1)OC1=C(C(=O)CC(C)(C)C1)C2c1ccc(O)cc1O	94	n	102	n	n
COc1ccc(OCc2cc(C(=O)N[C@H]3CCCCNC3=O)no2)c(Cl)c1	n	n	n	n	n
O=C1NN(c2ccc(F)cc2)C(=O)/C1=C/c1cccs1	n	n	n	n	101
N/C(=N\OC(=O)N1c2ccccc2Sc2ccccc21)c1ccccc1	n	n	n	n	94
FC(F)(F)c1ccc(-c2nc3ccccc3s2)cc1	n	x	x	x	x
Cc1ccnc2nc(C(=O)OCC(=O)N(Cc3ccccc3)C(C)C)nn12	n	n	n	n	x
C=CCN1C(=O)N/C(=C/c2ccc(N3CCOCC3)o2)C1=O	x	n	109	n	n
COCC(C)NC(=O)c1cc2cccc([N+](=O)[O-])c2[nH]1 (configuration not stated)	n	n	n	n	n
CCc1ccc(S(=O)(=O)N2CCN(C(=O)C3CCN(C(C)=O)CC3)CC2)cc1	n	n	n	n	n
CCC(C)c1ccc(O)c(NC(=S)NC(=O)c2cccnc2)c1 (configuration not stated)	n	n	x	n	82
COc1ccccc1N1CCN(Cc2cc(Br)c(O)c3ncccc23)CC1	n	n	102	n	88
O=C(CSc1nnc(-c2ccc(Cl)cc2Cl)n1C1CCCCC1)N1CCCC1	92	n	n	n	n
C=CCOC(=O)c1sc(NC(=O)c2ccco2)nc1C	n	n	n	n	79
CCc1ccccc1NC(=S)N1CCCCCC1	n	n	n	n	117
COC(=O)c1ccc(C2c3[nH]c4ccccc4c3C[C@H]3C(=O)N(C)CC(=O)N23)cc1 (some centres not stated)	n	n	n	n	n
COc1ccccc1C(=O)COC(=O)C1CCN(S(=O)(=O)c2ccccc2)CC1	n	x	x	x	x
Brc1ccc(/C=C/C=N/Nc2nc3ccccc3s2)cc1	n	n	n	n	99
Cc1cc(C)c(-c2c(N)cc(Br)cc2Br)c(N)c1	n	x	x	x	x
COc1ccc(C(=O)/C=C/C(=O)N(CC(=O)NC2CCCCC2)Cc2cccs2)c(O)c1	93	n	n	n	n
COC(=O)c1ccc(NC(=O)Cn2c(-c3nonc3N)nc3ccccc32)cc1	n	n	n	n	n
Cc1cc(S(=O)(=O)NCc2ccncc2)c(C)cc1Br	n	n	75	n	n
SMILES	Shn3 3UTR inh	697 NFkB inh	Beta cell apopt	Jurkat NFkB inh	Calb FLC
NNC(=O)[C@@H]1C[C@@H]1c1ccccc1	n	n	n	n	n
O=C(c1ccccc1F)N1CCCc2ccccc21	n	n	n	n	n
O=C1NC2(NN1c1ccccc1)C1CC3CC(C1)CC2C3 (configuration not stated)	n	n	n	n	n
CCc1ccccc1NC(=S)NNC(=O)c1ccccc1Cl	n	n	n	n	103
CC(=O)Oc1ccccc1Cn1c(C)c(C(=O)N(C)Cc2ccc(F)cc2)sc1=O	n	x	x	x	x
O=C(NCc1ccc(F)cc1)c1ccc(CS(=O)(=O)Cc2ccc(F)cc2)o1	n	n	n	n	n
Cc1cc([N+](=O)[O-])nn1CC(=O)NCc1ccc(Cl)cc1	n	n	n	n	n
O=c1c2c(-c3ccccc3)csc2ncn1/N=C/c1cccc([N+](=O)[O-])c1O	n	n	n	n	n
